GALK inhibitor = inhibitors of human galactokinase; P51570; Purified GALK, Kinase-Glo residual ATP luminescence; Potency, µM (titrated, usually from 57.5 µM), for the others: at the top dose activity change, negative = inhibition, most hits filed as inhibitors; hit rate 0.007% among 270,000; note: % is set by controls: 0 for no effect and ±100 for the full control effect
Target sequence (P51570 whole entry, looked up): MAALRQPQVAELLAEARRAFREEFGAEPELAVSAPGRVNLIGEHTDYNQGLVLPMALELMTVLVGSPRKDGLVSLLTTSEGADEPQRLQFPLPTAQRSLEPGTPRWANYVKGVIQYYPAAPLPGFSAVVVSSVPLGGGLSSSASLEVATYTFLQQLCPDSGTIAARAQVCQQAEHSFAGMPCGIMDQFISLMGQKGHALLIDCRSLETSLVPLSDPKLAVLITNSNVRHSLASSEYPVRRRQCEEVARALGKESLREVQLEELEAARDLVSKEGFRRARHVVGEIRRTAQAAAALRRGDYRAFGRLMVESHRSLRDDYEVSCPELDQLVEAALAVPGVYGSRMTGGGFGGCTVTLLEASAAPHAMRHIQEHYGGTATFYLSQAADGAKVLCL
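Galactose (100 uM) and ATP (35 uM) were turned over by 5 nM GALK for 1 h at RT. Kinase-Glo Plus then converted the remaining ATP into a luminescent signal.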
Nrf2 inh = inhibitors of Nrf2 signaling; hit rate 2.1% among 360,000; Potency, µM (top dose mostly 46 µM), for the others: top-dose activity change, negative = inhibition, hits mostly inhibitors; A549 ARE-Fluc reporter, luciferase luminescence, 18-24 h; AID 504444; note: % is set by controls: 0 for no effect and ±100 for the full control effect; nearly all actives have a fitted effect of over 60% in size
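Reporter: ARE-Fluc in A549. Exposure: 18-24 h, 37 °C, 5% CO2, 5% FBS OPTI-MEM. Readouts: fluorescent cytotoxicity (CellTiter-Fluor), then luminescent Nrf2 signal after BugLite.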
TrxR1 substrate = rat thioredoxin reductase 1 substrate activity. O89049. purified TrxR1 substrate turnover, NADPH consumption readout. Potency, µM (series often up to 114 µM), without a hit: top-dose activity change, negative = substrate turnover. hit rate 0.01% among 390,000; note: % is set by controls: 0 for no effect and ±100 for the full control effect; nearly all actives have a fitted effect of over 50% in size
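Rat TrxR1, dispensed at 90 nM, was prereduced with 400 uM NADPH (final) for 5 min at ~22 deg C, then incubated with compound 15 min before 400 uM selenite. A first-read NADPH fluorescence drop versus no-compound background flagged substrates.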
Nrf2 ARE act = Nrf2 pathway activation; AREc32 ARE-luciferase reporter (MCF7-derived line), luminescence, 24 h; Potency, µM (titrated, usually from 46.1 µM), for inactives: at the highest dose activation, actives largely listed as activators; hit rate 0.31% among 410,000; AID 624171; note: % of control where 0% means no effect; nearly all actives have a fitted effect of over 65% in size
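ARE activation measured as luciferase luminescence (Steady-Glo, 30 min RT) in AREc32_Fluc cells after 24 hr compound exposure at 37 deg C, 5% CO2; cells seeded overnight at 1000/well in OPTI-MEM, 5% FBS.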
A549 viability = A549 cytotoxicity, counter-screen for Nrf2 inhibitors. AID 504648. A549 ARE-Fluc cells, CellTiter-Fluor viability, 18-24 h. hit rate 0.16% among 390,000. Potency, µM (highest dose often 46 µM), inactives show at the highest dose activity change, negative = cytotoxicity, most hits filed as inhibitors; note: % is set by controls: 0 for no effect and ±100 for the full control effect
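Cytotoxicity counterscreen: CellTiter-Fluor fluorescence was measured in A549 ARE_Fluc cells after 18-24 h of compound exposure in a concentration series. The subsequent BugLite luminescent read reports ARE-luciferase activity.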
TrxR1 inh = inhibitors of rat thioredoxin reductase 1; recombinant rTrxR1, NADPH fluorescence consumption, selenite substrate; hit rate 1% among 390,000; O89049; Potency, µM (doses to about 114 µM), without a hit: top-dose activity change, negative = inhibition, actives largely listed as inhibitors; AID 588453; note: % is set by controls: 0 for no effect and ±100 for the full control effect; nearly all actives have a fitted effect of over 65% in size
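Rat TrxR1 (90 nM in the dispensed reagent) was pre-reduced with 400 uM NADPH for 5 min at room temperature, then incubated with compound for 15 min. After 400 uM selenite was added, NADPH fluorescence (Ex 340/Em 450 nm) was followed for 8 min.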
* marks the source's active call; other numbers are inactive results; i = inactive; u = inconclusive; x = no result shown; [ ] = dose if it differs, or a comment. Compounds with a hit are over-represented: about 3% of the library has one in this group of screens. Calls come from the whole dose curve; as a rule, active = well fitted curve in the direction sought with a large enough effect; inconclusive = small, poorly fitted or top-dose-only effect, or another doubt; inactive = no such curve, though single readings can be large; an effect the other way counts as inactive or inconclusive. Potency is the fitted concentration of half-maximal effect.

SMILES	GALK inhibitor	Nrf2 inh	TrxR1 substrate	Nrf2 ARE act	A549 viability	TrxR1 inh
CCOC(=O)c1cccc(NC(=O)C(CC(C)C)N2Cc3ccccc3C2=O)c1 (stereo not given)	x	0%	-3%	0%	-11%	4%
COc1cccc(CC(=O)NN2C(=O)NC3(CCCCC3)C2=O)c1	x	5%	7%	0%	0%	6%
COc1cc(C(=O)Nc2scc(-c3ccc(Br)cc3)c2C(=O)O)cc(OC)c1OC	0%	16µM*	-1%	-1%	-16%	9%
CCn1c(C)c(C)c2cc(C(=O)NCC(C)c3ccccc3)ccc21 (stereo not given)	x	u	1%[57.1 µM]	4%	7%	11%[57.1 µM]
COc1ccc(N(C(=O)c2cc(OC)c(OC)c(OC)c2)S(=O)(=O)c2ccc(C)cc2)cc1	x	u	3%	3%	1%	9%
CCc1nc(-c2cc(S(=O)(=O)N3CCN(c4ccccc4OC)CC3)ccc2OC)no1	x	-2%	3%	0%	-2%	4%
O=C(Nc1ccccc1)c1ccc(S(=O)(=O)N2CCCCC2)cc1	-5%	u	-2%	3%	-8%	11%
CCOC(=O)c1cnc2ccc(C(=O)OC)cc2c1NCCN1CCOCC1	10%	10%	7%	0%	5%	45µM*
CCCc1cc(=O)[nH]c(Nc2ccccc2O)n1	x	0%	5%	11µM*	0%	0%
CCc1ccccc1NC(=O)CN1CCN(C(=O)CNC(=O)Cc2cccc3ccccc23)CC1	x	15µM*	-1%	0%	-5%	7%
CNc1nc(-c2ccccn2)nnc1-c1ccccc1	0%	11µM*	-9%	3%	u	-5%
Cn1c(=O)c2nc(NCc3ccccc3)sc2n(C)c1=O	x	u	-4%	2.5µM*	-1%	17%
O=C1COc2ccc(-c3cc(-c4ccccc4)c4c(n3)-c3cc(Cl)ccc3OC4)cc2N1	x	6%	1%	0%	-1%	9%
COc1cccc(S(=O)(=O)Nc2ccc(C(=O)Nc3ccncc3)cc2)c1	4%	u	4%	2%	-3%	10%
Cc1cc(=O)oc2cc(O)ccc12	x	5%	i	0%	1%	50µM*
Cc1ccc(CNC(=O)c2cc(S(=O)(=O)N3CCCC(C)C3)cn2C)cc1 (stereo not given)	x	x	2%[57.1 µM]	2%	4%	5%[57.1 µM]
O=C(NCC(c1cccs1)N1CCOCC1)c1ccccc1NS(=O)(=O)c1cccc([N+](=O)[O-])c1 (stereo not given)	0%	21µM*	-5%[57.1 µM]	3%	u	9%[57.1 µM]
COc1cccc(N2C(=O)c3ccccc3C2=O)n1	x	4%	x	x	6%	x
CCN(Cc1nc2ccccc2c(=O)[nH]1)C(=O)COc1ccccc1Cc1ccccc1	x	16µM*	-3%[57.1 µM]	1%	-15%	2%[57.1 µM]
CCOC(=O)CN1C(=O)N(c2ccc(C)c(C)c2)S(=O)(=O)c2ccccc21	x	x	-2%[57.1 µM]	1%	-24%	12%[57.1 µM]
COc1ccc(-c2nc(S(=O)(=O)c3ccc(C)cc3)c(NCc3ccccc3)o2)cc1	x	-11%	22%	-1%	0%	u
COc1cccc(-c2csc(N3CCN(C(=S)Nc4ccccc4)CC3)n2)c1	3%	-20%	0%	4%	-5%	6%
CCc1ccc(C(=O)Cn2ncc(Cl)c(Cl)c2=O)cc1	-1%	-14%	6%	10µM*	3%	-30%
CC1CCN(c2ccc(NC(=S)NC(=O)c3ccc(-c4cccc([N+](=O)[O-])c4)o3)cc2)CC1	-3%	x	-4%	3%	-3%	20µM*
COc1ccc(OCCN2CCN(C(=O)c3ccc(OC)cc3)CC2)cc1	2%	10µM*	7%	0%	-13%	20%
SMILES	GALK inhibitor	Nrf2 inh	TrxR1 substrate	Nrf2 ARE act	A549 viability	TrxR1 inh
CCc1ccc(CNC(=O)c2cccc(-n3c(C)nc4cccnc43)c2)cc1	x	u	-1%	1%	-3%	16%
O=C(CN1C(=O)C(=O)N(CCC2=CCCCC2)C1=O)c1c[nH]c2ccccc12	x	u	-3%	5%	-17%	14%
Cc1cccc(NC(=O)c2oc3ccccc3c2NC(=O)Cc2coc3c(C)c(C)ccc23)c1	x	-8%	21%	1%	8%	29%
CCCOc1ccc(C(=O)NNC(=S)NC(=O)CC)cc1	x	4.6µM*	-3%[57.1 µM]	0%	u	u
CCN1C(=O)[C@H]2[C@@H](c3ccc(SC4CCCCC4)cc3)N[C@@](CC(C)C)(C(=O)OC)[C@H]2C1=O	x	21µM*	3%[57.1 µM]	-1%	-2%	10%[57.1 µM]
O=C(/C=C/c1ccco1)NC(=S)Nc1cccc(C(=O)O)c1	-6%	u	-2%	0%	2%	40µM*
CCOc1ccc(-c2nnc(SCC(=O)N(CC)c3cccc(C)c3)o2)cc1	x	-2%	-2%	0%	11%	16%
CCN(CC)CCn1c2c(c(SCC(=O)Nc3cccc(C(F)(F)F)c3)nc1=O)CCC2	x	x	3%[57.1 µM]	0%	13%	19%[57.1 µM]
COc1ccc(OC)c(S(=O)(=O)N2CCN(C(=O)c3cc(C4CC4)nn3-c3ccccc3)CC2)c1	x	26µM*	-7%	0%	-9%	-9%
CC(C)(C)c1ccc(C(=O)Nc2ccc(C(=O)OCc3cc(=O)n4ccsc4n3)cc2)cc1	x	x	4%[57.1 µM]	4%	-21%	11%[57.1 µM]
O=S(=O)(Nc1cc(O)cc2cccnc12)c1ccc(Cl)s1	x	16%	x	x	-2%	x
CCc1ccc(-c2cc(C)no2)cc1S(=O)(=O)NCCCN1CCN(c2ccccc2)CC1	-9%	13µM*	-10%	1%	-28%	-6%
COCCCn1c(SCC(=O)Nc2ccc3c(c2)OCCO3)nnc1-c1ccoc1C	4%	1%	0%	0%	0%	-9%
Cc1ccc(/C(N)=N/OC(=O)c2cccs2)cc1	0%	u	5%	u	-2%	19%
CCCn1nc(NC(=O)c2cccs2)c2cc3cc(C)ccc3nc21	x	16µM*	16%[57.1 µM]	2%	-16%	34%[57.1 µM]
O=C(NCCc1ccccc1)c1ccc2c(c1)OCCCO2	10%	2.1µM*	5%	-2%	-1%	19%
Oc1ccccc1Oc1c(F)c(F)nc(N2CCCC2)c1F	1%	13%	-6%	2%	1%	-6%
CCc1nnc(NC(=O)CCC(=O)N2CCN(CCOc3ccc(C)cc3)CC2)s1	3%	21µM*	1%	-1%	-12%	-11%
CC1CN(C(=O)c2ccc(S(=O)(=O)Nc3cccc(C(F)(F)F)c3)cc2)CC(C)O1 (stereo not given)	x	13µM*	-7%	1%	-9%	-3%
CCOc1ccc(NC(=O)C2CCN(c3nnc(-n4c(C)ccc4C)s3)CC2)cc1	x	3%	-3%	u	0%	-24%
CN1C2CCC1/C(=C\c1ccccc1)C(=O)/C2=C\c1ccccc1	-6%	26µM*	-15%	u	u	-13%
CC(C)C(=O)Nc1ccc(/C=C2\C=Cc3ccccc32)cc1	x	x	5%[0.0914 µM]	x	x	-19%
COc1ccc(NC(=O)c2ccc3c(=O)n(-c4ccc(OC)cc4OC)c(=S)[nH]c3c2)c(OC)c1	11%	26µM*	-9%	0%	-10%	12%[57.1 µM]
CCOC(=O)C1=C(Cc2ccc(Cl)cc2)C(=O)c2ccccc2C1=O	0%	u	6%	u	15%[1.84 µM]	10µM*

Source: PubChem (National Center for Advancing Translational Sciences (NCATS))
